Source: PubChem BioAssay AID1159580 (chemical genetic matrix, 2015)
Where “and” joins values, the source holds several entries; their conditions need not be identical. Equal values may be shown once. About 2,000 (36%) of roughly 5,500 compounds were called active. About 18% were inconclusive and are not listed. Rule as the data show it: active = normalized growth mostly below about 0.91 (no sharp cut-off); inconclusive = no clear call, values can overlap the other calls; inactive = mostly above about 0.92. The list shows a part of the results.

Assay: chemical genetic growth profiling, strain panel (AID 1159580);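 also: tested at 20 µM; growth read once vehicle control cultures reached saturation at 30 °C; 1 = growth at the plate median or of vehicle wells; lower values mean less growth of the strain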
Settings: S. cerevisiae deletion strains, growth OD

Measured: normalized growth

CN1CCC(=C2c3ccccc3CC(=O)c3sccc32)CC1
inactive: locus YAL013W, strain DEP1, stronger effect = lower value 1.01 | locus YAL021C, strain ccr4, stronger effect = lower value 0.985 | locus YAL026C, strain drs2, stronger effect = lower value 0.981 | locus YAL030W, strain snc1, stronger effect = lower value 0.975 | locus YAL040C, strain CLN3, stronger effect = lower value 0.992 | locus YBL061C, strain skt5, stronger effect = lower value 0.981 | locus YBR009C, strain hhf1, stronger effect = lower value 1.02 | locus YBR021W, strain FUR4, stronger effect = lower value 1.01 | locus YBR023C, strain chs3, stronger effect = lower value 0.986 | locus YBR171W, strain sec66, stronger effect = lower value 0.964 | locus YBR229C, strain ROT2, stronger effect = lower value 0.999 | locus YBR231C, strain swc5, stronger effect = lower value 0.964 | locus YBR279W, strain paf1, stronger effect = lower value 0.994 | locus YCL011C, strain gbp2, stronger effect = lower value 0.989 | locus YCL016C, strain dcc1, stronger effect = lower value 1.04 | locus YCL029C, strain bik1, stronger effect = lower value 1.02 | locus YCL061C, strain MRC1 (second series), stronger effect = lower value 1 | locus YCL069W, strain vba3, stronger effect = lower value 0.983 | locus YCR088W, strain abp1, stronger effect = lower value 0.973 | locus YDL005C, strain med2, stronger effect = lower value 0.991 | locus YDL035C, strain GPR1, stronger effect = lower value 1.02 | locus YDL040C, strain nat1, stronger effect = lower value 0.984 | locus YDL074C, strain BRE1, stronger effect = lower value 1.02 | locus YDL101C, strain DUN1, stronger effect = lower value 1.02 | locus YDL134C, strain PPH21, stronger effect = lower value 1.01 | locus YDL185W, strain tfp1, stronger effect = lower value 1.01 | locus YDL192W, strain arf1, stronger effect = lower value 1.01 | locus YDR001C, strain nth1, stronger effect = lower value 0.957 | locus YDR069C, strain doa4, stronger effect = lower value 0.954 | locus YDR101C, strain arx1, stronger effect = lower value 1.01 | locus YDR137W, strain rgp1, stronger effect = lower value 0.974 | locus YDR150W, strain NUM1, stronger effect = lower value 1 | locus YDR159W, strain sac3, stronger effect = lower value 1.03 | locus YDR162C, strain NBP2, stronger effect = lower value 1.01 | locus YDR195W, strain ref2 0.895 | locus YDR297W, strain sur2, stronger effect = lower value 0.982 | locus YDR318W, strain mcm21, stronger effect = lower value 1.02 | locus YDR334W, strain swr1, stronger effect = lower value 0.928 | locus YDR335W, strain msn5, stronger effect = lower value 0.977 | locus YDR363W, strain ESC2, stronger effect = lower value 0.985 | locus YDR388W, stronger effect = lower value 1.01 | locus YDR392W, strain spt3, stronger effect = lower value 1.04 | locus YDR502C, strain sam2, stronger effect = lower value 1.01 | locus YEL003W, strain gim4, stronger effect = lower value 0.986 | locus YEL037C, strain rad23, stronger effect = lower value 0.99 | locus YEL061C, strain CIN8 (second series), stronger effect = lower value 0.966 | locus YEL061C, strain CIN8, stronger effect = lower value 1.01 | locus YER002W, strain NOP16, stronger effect = lower value 0.993 | locus YER015W, strain faa2, stronger effect = lower value 1.01 | locus YER016W, strain bim1, stronger effect = lower value 1 | locus YER110C, stronger effect = lower value 1.01 | locus YER111C, strain swi4, stronger effect = lower value 0.972 | locus YER155C, strain BEM2 (second series), stronger effect = lower value 0.927 | locus YER155C, strain BEM2, stronger effect = lower value 1 | locus YER167W, strain BCK2, stronger effect = lower value 1 | locus YFR010W, strain ubp6, stronger effect = lower value 0.958 | locus YGL078C, strain dbp3, stronger effect = lower value 1.01 | locus YGL086W, strain mad1, stronger effect = lower value 0.994 | locus YGL167C, strain pmr1, stronger effect = lower value 0.964 | locus YGL173C, strain kem1, stronger effect = lower value 0.984 | locus YGL227W, strain vid30, stronger effect = lower value 0.984 | locus YGL240W, strain doc1, stronger effect = lower value 0.957 | locus YGL248W, strain PDE1, stronger effect = lower value 1.01 | locus YGL253W, strain hxk2, stronger effect = lower value 1 | locus YGR078C, strain PAC10, stronger effect = lower value 1.01 | locus YGR135W, strain pre9, stronger effect = lower value 1 | locus YGR229C, strain SMI1, stronger effect = lower value 0.999 and 0.99 | locus YGR252W, strain gcn5, stronger effect = lower value 0.962 | locus YHR013C, strain ard1, stronger effect = lower value 0.971 | locus YHR027C, strain rpn1, stronger effect = lower value 0.992 | locus YHR030C, strain SLT2, stronger effect = lower value 1.01 and 1.04 | locus YHR079C, strain IRE1 (second series), stronger effect = lower value 1.02 | locus YHR079C, strain IRE1, stronger effect = lower value 1.03 | locus YHR094C, strain hxt1, stronger effect = lower value 1.01 | locus YHR129C, strain ARP1, stronger effect = lower value 1 | locus YHR142W, strain chs7, stronger effect = lower value 0.99 | locus YHR200W, strain rpn10, stronger effect = lower value 1.02 | locus YIL066C, strain RNR3, stronger effect = lower value 1.01 | locus YIL073C, strain SPO22, stronger effect = lower value 1.06 | locus YIL125W, strain kgd1, stronger effect = lower value 0.998 | locus YIR030C, strain dcg1, stronger effect = lower value 1.01 | locus YJL092W, strain hpr5, stronger effect = lower value 0.977 | locus YJL095W, strain BCK1 (second series), stronger effect = lower value 0.973 | locus YJL095W, strain BCK1, stronger effect = lower value 1.02 | locus YJL115W, strain asf1, stronger effect = lower value 0.953 | locus YJL129C, strain trk1, stronger effect = lower value 0.969 | locus YJL134W, strain LCB3, stronger effect = lower value 1.01 | locus YJL154C, strain vps35, stronger effect = lower value 0.968 | locus YJL164C, strain tpk1, stronger effect = lower value 1.02 | locus YJL166W, strain qcr8, stronger effect = lower value 0.95 | locus YJL168C, strain set2, stronger effect = lower value 1.01 | locus YJL187C, strain SWE1 (second series), stronger effect = lower value 1.02 | locus YJR043C, strain POL32, stronger effect = lower value 1.02 | locus YJR066W, strain TOR1, stronger effect = lower value 0.989 | locus YJR075W, strain HOC1, stronger effect = lower value 1.01
